The text below walks through data of PubChem BioAssay (NCATS).

Values without a mark were called inactive. Results filed as inconclusive are left out. Activity calls are given as the source filed them. Unless noted, calls come from the whole dose curve; as a rule, active = well fitted curve in the direction sought with a large enough effect; inconclusive = small, poorly fitted or top-dose-only effect, or another doubt; inactive = no such curve, though single readings can be large; an effect the other way counts as inactive or inconclusive.

Experiment [1] deals with Nuclear receptor subfamily 1 group I member 3 (Homo sapiens) (UniProt Q14994). Put plainly: Primary qHTS for antagonist of constitutive androstane receptor (CAR) against the NCATS DSHEA and TCM libraries (AID 1794836).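 Note: HepG2 cells stably expressing hCAR with CYP2B6 luciferase reporter stimulated by CITCO; series mostly up to about 40 µM.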 A digest of the protocol:
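Antagonist mode: CAR reporter luminescence (ONE-Glo) in HepG2-CYP2B6-hCAR cells stimulated with 48 uM CITCO (final) over 24 h at 37 C, compounds titrated; viability read first by CellTiter-Fluor fluorescence.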

A short description of experiment [2]: KB-8-5-11 P-gp reporter qHTS against the NCATS DSHEA and TCM libraries (AID 1919977). Note: potency is the fitted concentration of half-maximal effect. In short, it runs like this: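 P-gp-overexpressing KB-8-5-11 cells were screened in colchicine-free medium at 500 cells/well, as a titration series. Cells were exposed for 72 h at 37C. Viability was read by CellTiter-Glo luminescence after 30 min at room temperature.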
The nature of experiment [3]: Viability counterscreen for antagonist of constitutive androstane receptor (CAR) against the NCATS DSHEA and TCM libraries (AID 1794837).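 Note: compound exposure lasted 24 h before viability reading; 0% is about no effect.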 A digest of the protocol:
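HepG2-CYP2B6-hCAR cells, 2,500/well, were exposed 24 hr at 37C to substances together with 48 uM CITCO (final). Viability was read as CellTiter-Fluor fluorescence (Ex/Em 405/540 nm) after 1 hr.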
On the technique in general: The purpose of a counterscreen is to sort out artefacts and off-target activity.

Experiment [4] can be described thus: Viability counterscreen for agonist of constitutive androstane receptor (CAR) against the NCATS DSHEA and TCM libraries (AID 1794838).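 Note: HepG2 cells with CYP2B6 reporter and hCAR plus 0.75 µM PK11195 antagonist; 0% is about no effect.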 In short, it runs like this:
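HepG2-CYP2B6-hCAR cells (2,500/well) treated 24 h at 37C with compounds plus 0.75 uM PK11195; viability read by CellTiter-Fluor fluorescence, Ex/Em 405/540 nm.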

The nature of experiment [5]: HepG2 viability counterscreen (readout 2: ATP content) against the NCATS DSHEA and TCM libraries (AID 1794840). Note: 0% is about no effect. A digest of the protocol: (§1)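 HepG2 cells, 1,000/well, attached ~4 h, then exposed ~24 h at 37C to substances. Protease activity read by fluorescence of 25 uM GF-AFC (Ex/Em 380/510 nm) after 30 min; ATP then by CellTiter-Glo luminescence.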
Experiment [6] is described as follows: HepG2 viability counterscreen (readout 1: protease activity) against the NCATS DSHEA and TCM libraries (AID 1794841).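 Note: cells exposed to compounds for about 24 h before the protease read; 0% is about no effect.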 In short, it runs like this: as §1
In experiment [7] the target is Cytochrome P450 3A4 (Homo sapiens) (UniProt P08684). As to the kind of experiment: qHTS for inhibitors of CYP3A4 against the NCATS DSHEA and TCM libraries (AID 1919971). Note: potency is the fitted concentration of half-maximal effect. In short, it runs like this:
(§2)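 Light output from converted D-luciferin reports remaining CYP activity. Compounds preincubate with enzyme and substrate for 15 min; NADPH regeneration (1x final) runs the reaction for 30-45 min.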
On the technique in general: Quantitative high-throughput screening tests each substance at several concentrations.

For experiment [8], the target named is Cytochrome P450 2D6 (Homo sapiens) (UniProt P10635). Put plainly: qHTS for inhibitors of CYP2D6 against the NCATS DSHEA and TCM libraries (AID 1919972). Note: potency is the fitted concentration of half-maximal effect. A digest of the protocol:
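Steps: enzyme plus luciferin substrate dispensed; test substances pinned; 15 min RT; 1x NADPH regenerating solution added, 30–45 min RT protected from light; detection reagent, 30 min RT; luminescence measured. Minus-enzyme wells as background.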

The target in experiment [9] is Cytochrome P450 2C9 (Homo sapiens) (UniProt P11712). As to the kind of experiment: qHTS for inhibitors of CYP2C9 against the NCATS DSHEA and TCM libraries (AID 1919973). Note: potency is the fitted concentration of half-maximal effect. A digest of the protocol: as §2
Sequence of Cytochrome P450 2C9 (Homo sapiens) (P11712 whole entry, looked up): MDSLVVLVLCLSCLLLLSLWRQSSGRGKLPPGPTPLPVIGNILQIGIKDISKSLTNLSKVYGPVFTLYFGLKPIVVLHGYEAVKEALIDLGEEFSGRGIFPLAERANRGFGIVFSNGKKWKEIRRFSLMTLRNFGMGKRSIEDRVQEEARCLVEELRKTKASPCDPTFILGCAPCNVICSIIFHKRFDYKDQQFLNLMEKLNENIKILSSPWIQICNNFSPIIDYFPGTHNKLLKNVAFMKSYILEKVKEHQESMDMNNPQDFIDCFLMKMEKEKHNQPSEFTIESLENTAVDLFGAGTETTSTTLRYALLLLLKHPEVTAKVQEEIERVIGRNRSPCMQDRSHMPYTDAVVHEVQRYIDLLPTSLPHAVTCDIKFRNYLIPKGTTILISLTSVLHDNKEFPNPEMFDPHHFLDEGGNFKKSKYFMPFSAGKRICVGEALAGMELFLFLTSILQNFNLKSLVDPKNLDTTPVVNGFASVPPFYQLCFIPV
Experiment [10] concerns the target Cytochrome P450 2C19 (Homo sapiens) (UniProt P33261). As to the kind of experiment: qHTS for inhibitors of CYP2C19 against the NCATS DSHEA and TCM libraries (AID 1919974).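 Note: luminescence from luciferin released by CYP2C19 oxidation of a pro-luciferin substrate.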 Note: potency is the fitted concentration of half-maximal effect. In short, it runs like this:
as §2

Experiment [11] is described as follows: KB-3-1 P-gp reporter qHTS against the NCATS DSHEA and TCM libraries (AID 1919975). Note: 0% is about no effect. A digest of the protocol: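 Parental KB-3-1 cells, 500 cells/well, in DMEM with 10% FBS, exposed 72 h at 37 C to compounds in concentration-response. Viability read by CellTiter-Glo luminescence after 30 min at room temperature.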
In experiment [12] the target is Cytochrome P450 1A2 (Homo sapiens) (UniProt P05177). As to the kind of experiment: qHTS for inhibitors of CYPIA2 against the NCATS DSHEA and TCM libraries (AID 1919976). Note: potency is the fitted concentration of half-maximal effect. A digest of the protocol: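 In this quantitative HTS, inhibition of recombinant human CYP1A2 was measured as loss of luciferin-derived luminescence. Turnover ran 30-45 min at RT after NADPH regeneration solution was added.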
Sequence of Cytochrome P450 1A2 (Homo sapiens) (P05177 whole entry, looked up): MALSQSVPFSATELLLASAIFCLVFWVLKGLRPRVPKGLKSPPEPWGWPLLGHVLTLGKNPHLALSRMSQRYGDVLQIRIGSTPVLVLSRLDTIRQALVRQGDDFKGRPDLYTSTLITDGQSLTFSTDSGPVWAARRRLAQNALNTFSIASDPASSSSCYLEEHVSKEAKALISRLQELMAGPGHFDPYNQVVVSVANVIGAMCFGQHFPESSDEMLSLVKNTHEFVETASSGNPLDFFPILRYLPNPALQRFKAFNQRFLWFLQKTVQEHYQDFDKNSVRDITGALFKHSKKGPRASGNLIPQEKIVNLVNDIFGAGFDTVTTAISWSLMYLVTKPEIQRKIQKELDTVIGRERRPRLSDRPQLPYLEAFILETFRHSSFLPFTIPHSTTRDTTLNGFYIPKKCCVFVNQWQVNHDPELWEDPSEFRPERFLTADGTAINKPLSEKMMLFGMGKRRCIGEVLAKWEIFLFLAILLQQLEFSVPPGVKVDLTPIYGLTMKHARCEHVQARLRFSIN

The nature of experiment [13]: qHTS Counterscreen for compound interference against the NCATS DSHEA and TCM libraries (AID 1919978).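 Note: compounds preincubated with 1 µM D-luciferin or buffer before detection reagent; % of control where 0% means no effect.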 To be noted: firefly luciferase detection reagent interference, luminescence. A digest of the protocol: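 Firefly luciferase detection reagent was added after compounds (19.5 nM–39.8 uM final) had been incubated 15 min at room temperature with 1 uM D-luciferin or with 100 mM phosphate buffer alone. Luminescence was read after 30 min at room temperature.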

A short description of experiment [14]: Dual reporter qHTS for agonist of Pregnane X Receptor (hPXR) against the NCATS DSHEA and TCM libraries: Fluorescence readout (AID 1920058). Note: 0% is about no effect. In short, it runs like this:
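Measures viability of the PXR reporter HepG2 line by protease-substrate fluorescence (405/540 nm), taken 1 h after CellTiter-Fluor addition. Substances are tested as concentration series over a ~24 h exposure, with rifampicin as agonist control.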

Experiment [15] addresses Nuclear receptor subfamily 1 group I member 2 (Homo sapiens) (UniProt O75469). Put plainly: Dual reporter qHTS for agonist of Pregnane X Receptor (hPXR) against the NCATS DSHEA and TCM libraries: Luminescence readout (AID 1920059). Note: potency is the fitted concentration of half-maximal effect. A digest of the protocol: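 Luminescent PXR reporter read (ONE-Glo) after a CellTiter-Fluor viability read, following 24 h, 37C treatment of HepG2 cells stably carrying hPXR-Luc.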

Experiment [16] in a line: Dual reporter qHTS for antagonist of Pregnane X Receptor (hPXR) against the NCATS DSHEA and TCM libraries: Fluorescence Readout (AID 1920061). Note: 0% is about no effect. A digest of the protocol: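 Antagonist mode: rifampicin 2 uM final co-added with compounds to hPXR-LucHepG2 cells for 24 h at 37C. Viability by CellTiter-Fluor, Ex/Em 405/540 nm, 1 h; reporter by ONE-Glo luminescence.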
The target of experiment [17] is Cytochrome P450 1A2 (Homo sapiens) (UniProt P05177). As to the kind of experiment: p450-cyp1a2 (AID 410; calls by dose curve; note: potency is the fitted concentration of half-maximal effect). A digest of the protocol: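 Inhibition was calculated relative to 57 uM furafylline (full inhibition). The reaction used human CYP1A2 at 20nM with Luciferin-ME at its Km, 100uM, driven by an NADPH-regenerating system for 60 min at room temperature.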
Experiment [18] addresses Glucocorticoid receptor (Homo sapiens) (UniProt P04150). As to the kind of experiment: GR-GFP Redistribution (AID 450;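 active = compounds whose dose series gives a full or clear partial fitted curve of increased nuclear translocation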; note: potency is the fitted concentration of half-maximal effect). To be noted: U2OS GR-GFP nuclear translocation, laser cytometry, 2 h.
Experiment [19] has the same target. As to the kind of experiment: GR-EFC Redistribution (AID 451; calls by dose curve; note: potency is the fitted concentration of half-maximal effect). To be noted: CHO-K1 GR-EFC translocation, beta-gal luminescence, 2 h. In short, it runs like this: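 Translocation of GR-ED fusion to nuclear EA restores b-gal, read by luminescence after 1 h room-temperature detection. Engineered CHO-K1 biosensor cells, 1,000/well, exposed 2 h at 37 C to titrations up to 46 uM final.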

Experiment [20] has as its target Cytochrome P450 3A4 (Homo sapiens) (UniProt P08684). Put plainly: qHTS Assay for Activators of Cytochrome P450 3A4 (AID 885). Note: nearly all actives have a fitted effect of over 65% in size. A digest of the protocol:
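20nM CYP3A4 + 25uM Luciferin-PPXE (=KM), 200mM KPO4; cpd 10 min RT; NADPH regen, 60 min RT; stop w/ detection buffer, 20 min; luminescence. Normalized to 57 uM ketoconazole.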

Experiment [21] has as its target Cytochrome P450 2D6 (Homo sapiens) (UniProt P10635). As to the kind of experiment: qHTS Assay for Inhibitors and Substrates of Cytochrome P450 2D6 (AID 891). Note: potency is the fitted concentration of half-maximal effect; nearly all actives have a fitted effect of over 60% in size. A digest of the protocol: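 Human CYP2D6 (5 nM) with 30 uM Luciferin-ME EGE (at Km) in 100 mM KPO4, compound preincubated 10 min, then NADPH regeneration system for 60 min at room temperature. Luciferin read by luminescence; normalized to 1.43 uM quinidine.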

Experiment [22] addresses DNA dC->dU-editing enzyme APOBEC-3G (Homo sapiens) (UniProt Q9HC16). As to the kind of experiment: qHTS for inhibitors of Vif-A3G interactions: Validation (AID 588379). Note: 0% is about no effect. In short, it runs like this:
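HeLa cells stably expressing Vif and A3G-eYFP, 700 cells/well, incubated overnight at 37 deg C, then exposed to compound overnight at 37 deg C. Inhibition of Vif-mediated degradation read as increased yellow fluorescence (Ex 488/Em 500-530) by laser-scanning cytometry.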

Sequence of Cytochrome P450 3A4 (Homo sapiens) (P08684 whole entry, looked up): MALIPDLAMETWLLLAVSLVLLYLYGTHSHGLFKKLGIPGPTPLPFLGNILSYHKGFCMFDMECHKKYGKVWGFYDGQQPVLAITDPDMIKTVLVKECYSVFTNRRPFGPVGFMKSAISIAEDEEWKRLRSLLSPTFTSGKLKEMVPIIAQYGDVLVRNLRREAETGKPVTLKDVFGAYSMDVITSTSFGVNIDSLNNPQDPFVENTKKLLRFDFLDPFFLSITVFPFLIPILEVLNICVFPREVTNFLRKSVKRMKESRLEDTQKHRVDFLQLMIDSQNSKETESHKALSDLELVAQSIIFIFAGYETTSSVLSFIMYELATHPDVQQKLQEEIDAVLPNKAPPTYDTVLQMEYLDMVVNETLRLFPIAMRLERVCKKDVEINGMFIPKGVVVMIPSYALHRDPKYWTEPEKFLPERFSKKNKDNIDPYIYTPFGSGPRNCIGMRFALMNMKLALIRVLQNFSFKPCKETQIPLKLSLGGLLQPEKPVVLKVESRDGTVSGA
Sequence of Nuclear receptor subfamily 1 group I member 2 (Homo sapiens) (O75469 whole entry, looked up): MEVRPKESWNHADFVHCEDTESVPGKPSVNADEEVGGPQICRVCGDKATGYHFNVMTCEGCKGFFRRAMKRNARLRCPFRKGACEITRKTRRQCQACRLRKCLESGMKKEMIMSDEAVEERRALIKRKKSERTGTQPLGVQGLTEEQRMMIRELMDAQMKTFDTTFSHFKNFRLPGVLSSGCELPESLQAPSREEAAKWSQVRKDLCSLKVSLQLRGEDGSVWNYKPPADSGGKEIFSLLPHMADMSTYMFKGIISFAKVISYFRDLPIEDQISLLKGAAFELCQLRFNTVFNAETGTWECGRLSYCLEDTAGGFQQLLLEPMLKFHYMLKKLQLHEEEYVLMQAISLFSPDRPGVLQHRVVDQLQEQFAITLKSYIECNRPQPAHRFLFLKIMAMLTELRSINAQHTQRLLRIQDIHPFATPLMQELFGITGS
Sequence of Cytochrome P450 2D6 (Homo sapiens) (P10635 whole entry, looked up): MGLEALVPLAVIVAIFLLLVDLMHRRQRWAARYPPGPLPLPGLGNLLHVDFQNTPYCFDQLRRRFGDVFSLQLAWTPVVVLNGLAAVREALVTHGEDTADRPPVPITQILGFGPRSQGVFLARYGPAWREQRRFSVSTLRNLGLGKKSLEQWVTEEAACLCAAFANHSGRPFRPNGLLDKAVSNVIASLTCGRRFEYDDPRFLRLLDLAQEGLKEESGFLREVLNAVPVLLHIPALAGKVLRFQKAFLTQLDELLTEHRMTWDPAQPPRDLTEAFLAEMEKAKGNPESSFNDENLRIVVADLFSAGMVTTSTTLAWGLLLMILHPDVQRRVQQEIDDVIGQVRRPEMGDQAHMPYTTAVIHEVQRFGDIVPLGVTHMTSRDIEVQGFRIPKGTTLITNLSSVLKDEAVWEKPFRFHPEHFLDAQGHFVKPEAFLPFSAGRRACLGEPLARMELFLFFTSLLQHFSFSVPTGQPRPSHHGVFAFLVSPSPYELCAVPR
Sequence of Nuclear receptor subfamily 1 group I member 3 (Homo sapiens) (Q14994 whole entry, looked up): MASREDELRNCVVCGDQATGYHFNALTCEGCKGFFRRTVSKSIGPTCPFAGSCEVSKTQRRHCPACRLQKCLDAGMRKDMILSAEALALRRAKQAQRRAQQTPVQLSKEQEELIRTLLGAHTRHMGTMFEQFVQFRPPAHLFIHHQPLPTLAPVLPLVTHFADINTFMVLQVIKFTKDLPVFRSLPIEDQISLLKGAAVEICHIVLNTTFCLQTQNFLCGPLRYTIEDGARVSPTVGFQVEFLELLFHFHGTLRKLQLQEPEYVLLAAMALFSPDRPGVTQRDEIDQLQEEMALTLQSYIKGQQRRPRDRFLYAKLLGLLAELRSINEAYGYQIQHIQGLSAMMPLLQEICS
Sequence of Cytochrome P450 2C19 (Homo sapiens) (P33261 whole entry, looked up): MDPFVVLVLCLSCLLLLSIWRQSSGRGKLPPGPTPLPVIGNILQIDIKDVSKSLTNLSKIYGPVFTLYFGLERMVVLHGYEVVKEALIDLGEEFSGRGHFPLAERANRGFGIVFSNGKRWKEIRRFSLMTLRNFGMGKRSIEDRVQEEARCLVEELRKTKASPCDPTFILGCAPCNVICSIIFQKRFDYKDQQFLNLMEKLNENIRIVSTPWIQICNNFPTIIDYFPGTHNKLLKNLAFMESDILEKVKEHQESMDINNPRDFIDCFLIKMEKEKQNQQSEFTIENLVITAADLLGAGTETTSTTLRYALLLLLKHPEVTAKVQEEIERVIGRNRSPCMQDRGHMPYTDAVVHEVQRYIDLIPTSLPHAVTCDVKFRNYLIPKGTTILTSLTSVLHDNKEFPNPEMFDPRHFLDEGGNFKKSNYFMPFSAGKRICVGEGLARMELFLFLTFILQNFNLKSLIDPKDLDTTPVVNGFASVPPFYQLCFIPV
Sequence of Glucocorticoid receptor (Homo sapiens) (P04150 whole entry, looked up, the tested form may be a part): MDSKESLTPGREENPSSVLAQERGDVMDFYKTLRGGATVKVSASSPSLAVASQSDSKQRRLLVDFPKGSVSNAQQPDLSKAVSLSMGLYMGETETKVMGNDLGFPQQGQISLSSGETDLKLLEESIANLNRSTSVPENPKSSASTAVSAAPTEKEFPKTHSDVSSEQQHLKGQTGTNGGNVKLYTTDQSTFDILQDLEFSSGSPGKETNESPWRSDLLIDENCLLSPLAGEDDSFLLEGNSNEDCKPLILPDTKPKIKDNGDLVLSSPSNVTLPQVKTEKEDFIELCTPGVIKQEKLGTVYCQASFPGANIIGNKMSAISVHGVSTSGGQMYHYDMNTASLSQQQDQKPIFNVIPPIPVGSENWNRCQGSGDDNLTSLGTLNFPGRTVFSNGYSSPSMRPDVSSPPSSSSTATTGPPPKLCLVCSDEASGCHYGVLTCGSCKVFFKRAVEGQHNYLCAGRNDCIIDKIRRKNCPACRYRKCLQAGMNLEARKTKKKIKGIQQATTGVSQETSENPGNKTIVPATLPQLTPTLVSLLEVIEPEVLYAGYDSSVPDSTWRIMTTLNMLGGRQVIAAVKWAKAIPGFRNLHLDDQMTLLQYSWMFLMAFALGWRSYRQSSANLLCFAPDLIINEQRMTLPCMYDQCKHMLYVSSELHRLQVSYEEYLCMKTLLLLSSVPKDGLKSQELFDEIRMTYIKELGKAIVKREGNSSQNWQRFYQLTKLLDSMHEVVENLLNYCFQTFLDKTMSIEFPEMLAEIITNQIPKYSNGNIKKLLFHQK
Sequence of DNA dC->dU-editing enzyme APOBEC-3G (Homo sapiens) (Q9HC16 whole entry, looked up): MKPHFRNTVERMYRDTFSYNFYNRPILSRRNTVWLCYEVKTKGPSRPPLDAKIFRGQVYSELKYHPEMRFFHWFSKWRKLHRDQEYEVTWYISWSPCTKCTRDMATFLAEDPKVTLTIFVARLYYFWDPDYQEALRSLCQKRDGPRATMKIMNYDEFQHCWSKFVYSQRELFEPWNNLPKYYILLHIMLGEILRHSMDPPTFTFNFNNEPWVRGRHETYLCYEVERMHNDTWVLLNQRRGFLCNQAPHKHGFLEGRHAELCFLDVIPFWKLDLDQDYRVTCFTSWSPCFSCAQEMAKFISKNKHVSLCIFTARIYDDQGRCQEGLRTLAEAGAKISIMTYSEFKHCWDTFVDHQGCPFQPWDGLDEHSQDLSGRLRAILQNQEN

For the compound `CCCCCCCC/C=C/CCCCCCCCCC(=O)O`, the Potency result in experiment [1] and in experiment [2] was “inactive” in each case.

Regarding `COC(=O)C1=CO[C@@H](C)[C@@H]2CN3CC[C@@]4(C(=O)Nc5ccccc54)[C@@H]3CC12` (stereo partly specified), the Potency result in [1], in [8], in [9], in experiment [10], in [12] and in experiment [2] was “inactive” throughout. The call in [3], in [4], in experiment [5], in experiment [6], in experiment [11] and in experiment [14] was inactive. Besides, in experiment [16], the outcome was inactive. The results for the Potency in [7] and in experiment [15] were 14.1 µM (active) and 10 µM (active), respectively. Moreover, the max response in experiment [13] was 3.44%.

For `CC(C)=CCCC(C)(OC1OC(COC2OC(CO)C(O)C2O)C(O)C(O)C1O)C1CCC2(C)C1C(O)CC1C3(C)CCC(OC4OC(CO)C(O)C(O)C4OC4OC(CO)C(O)C(O)C4O)C(C)(C)C3CCC12C` (stereo unspecified), the Potency result in experiment [1] and in experiment [2] was “inactive” throughout.

`C=C[C@H]1CN2CCc3c([nH]c4ccccc34)[C@H]2C[C@@H]1/C(=C\OC)C(=O)OC`: the Potency entry in experiment [1] was “inactive”. Besides, the result in experiment [3], in [4], in experiment [5], in [6], in experiment [14] and in [16] was inactive. Further, the Potency in experiment [7] is 14.1 µM (active); in [9] it was 3.16 µM (active); in [10] it was 7.08 µM (active); in experiment [2] it was 22.4 µM (active). Moreover, in experiment [13], the max response is -1.5%.

On to `OC[C@H]1O[C@@H](OC[C@H]2O[C@@H](OC/C=C/c3ccccc3)[C@H](O)[C@@H](O)[C@@H]2O)[C@@H](O)[C@@H]1O`, for which the Potency entry in experiment [1] and in experiment [2] was “inactive” in each case.

As to `COc1cc(/C=C/c2ccccc2)oc(=O)c1`, the Potency result in [1] and in [2] was “inactive” in each case.

As to `CC/C=C\C/C=C\C/C=C\CCCCCCCC(=O)O`, the Potency entry in experiment [1] and in experiment [2] was “inactive” in each case.

Turning to `COc1cc2c(cc1O)CC1NCCc3cc(OC)c(OC)c-2c31` (stereo unspecified), the Potency entry in [1], in experiment [2] and in experiment [15] was “inactive” each time. The result in experiment [3], in experiment [4], in experiment [5], in experiment [6], in experiment [11] and in experiment [14] was inactive. Besides, the compound was classed as inactive in experiment [16]. For the same compound, the Potency was 6.31 µM (active) in experiment [8] and 15.8 µM (active) in experiment [12]. In experiment [13], the max response is -2.18%.

As for `O=C(OCC1=C[C@@H](O)[C@@H]2C=CO[C@@H](O[C@@H]3O[C@H](CO)[C@@H](O)[C@H](O)[C@H]3O)[C@H]12)c1ccc(O)cc1`, in experiment [1], the Potency entry is “inactive”.

Turning to `COc1cc2c(cc1O)C[C@H]1c3c(cc(OC)c(O)c3-2)CCN1C`, the Potency is 10 µM (active) in [17]; greater than 46 µM in experiment [18]; greater than 46 µM in experiment [19]; 6.31 µM (active) in experiment [21]; 5.01 µM (active) in experiment [8]; 3.98 µM (active) in experiment [10]. The Potency in experiment [12] was 10 µM (active). Further, the Potency result in [20], in [1], in [2] and in experiment [15] was “inactive” in each case. For the same compound, the outcome in [22], in [3], in experiment [4], in experiment [5], in [6] and in experiment [11] was inactive. The result in [14] was inactive. For the same compound, the max response in experiment [13] is -3.09%.
